The nature of experiment [1]: qHTS assay to identify small molecule antagonists of the glucocorticoid receptor (GR) signaling pathway - cell viability counter screen (AID 720693). Note: nearly all actives have a fitted effect of over 55% in size. In general terms: qHTS replaces the single test concentration by a dilution series.
The nature of experiment [2]: qHTS assay for identifying genotoxic compounds that show differential cytotoxicity against isogenic chicken DT40 cell lines with known DNA damage response pathways - wild type cell line (AID 743012). Note: nearly all actives have a fitted effect of over 60% in size. Note: potency is the fitted concentration of half-maximal effect. The method, boiled down: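 Cytotoxicity in repair-proficient parental chicken DT40 cells serves as the comparator for Rad54/Ku70- and Rev3-deficient lines. Cells were exposed to compounds for 40 h at 37 C/5% CO2, and ATP-based luminescence (CellTiter-Glo) measured viability.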

Experiment [3] is described as follows: qHTS assay for identifying genotoxic compounds that show differential cytotoxicity against isogenic chicken DT40 cell lines with known DNA damage response pathways - Rev3 mutant cell line (AID 743014). Note: nearly all actives have a fitted effect of over 55% in size. Note: potency is the fitted concentration of half-maximal effect.
Experiment [4] can be described thus: qHTS assay for identifying genotoxic compounds that show differential cytotoxicity against isogenic chicken DT40 cell lines with known DNA damage response pathways - Rad54/Ku70 mutant cell line (AID 743015). Note: nearly all actives have a fitted effect of over 60% in size. Note: potency is the fitted concentration of half-maximal effect.
Experiment [5] can be described thus: qHTS assay to identify small molecule antagonists of the androgen receptor (AR) signaling pathway - cell viability counter screen (AID 743033; note: nearly all actives have a fitted effect of over 45% in size).
Experiment [6] in a line: qHTS assay to identify small molecule antagonists of the androgen receptor (AR) signaling pathway using the MDA cell line - cell viability counter screen (AID 743041; note: nearly all actives have a fitted effect of over 45% in size). The method, boiled down: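 In this qHTS counter assay, fluorescence intensity after CellTiter-Fluor addition indicated viability of MDA-kb2 AR-luc cells given compounds and R1881 for 16 h at 37C.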
Experiment [7] is described as follows: qHTS assay to identify small molecule antagonists of the thyroid receptor (TR) signaling pathway - cell viability counter screen (AID 743064). Note: nearly all actives have a fitted effect of over 50% in size. Note: potency is the fitted concentration of half-maximal effect. The method, boiled down: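 In rat pituitary GH3.TRE-Luc reporter cells co-exposed to compound and 1 nM T3 for 23.5 h, cytotoxicity was assessed with CellTiter-Fluor in the same wells, read by fluorescence.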
The target of experiment [8] is Androgen receptor (Homo sapiens) (UniProt P10275). The experiment can be described thus: qHTS assay to identify small molecule antagonists of the androgen receptor (AR) signaling pathway (AID 743035; active = well fitted inhibition curve with a large enough effect in the signal ratio in the repeat runs, not every such curve was filed as active; the % refers to the signal ratio). The method, boiled down: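 Steps: seed AR-UAS-bla GripTite HEK293 cells, incubate 4 h at 37C; pin in test compound, then add agonist R1881; incubate 16 h at 37C; add LiveBLAzer B/G FRET substrate, 2 h at room temperature; read fluorescence.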
Androgen receptor (Homo sapiens), sequence (P10275 whole entry, looked up): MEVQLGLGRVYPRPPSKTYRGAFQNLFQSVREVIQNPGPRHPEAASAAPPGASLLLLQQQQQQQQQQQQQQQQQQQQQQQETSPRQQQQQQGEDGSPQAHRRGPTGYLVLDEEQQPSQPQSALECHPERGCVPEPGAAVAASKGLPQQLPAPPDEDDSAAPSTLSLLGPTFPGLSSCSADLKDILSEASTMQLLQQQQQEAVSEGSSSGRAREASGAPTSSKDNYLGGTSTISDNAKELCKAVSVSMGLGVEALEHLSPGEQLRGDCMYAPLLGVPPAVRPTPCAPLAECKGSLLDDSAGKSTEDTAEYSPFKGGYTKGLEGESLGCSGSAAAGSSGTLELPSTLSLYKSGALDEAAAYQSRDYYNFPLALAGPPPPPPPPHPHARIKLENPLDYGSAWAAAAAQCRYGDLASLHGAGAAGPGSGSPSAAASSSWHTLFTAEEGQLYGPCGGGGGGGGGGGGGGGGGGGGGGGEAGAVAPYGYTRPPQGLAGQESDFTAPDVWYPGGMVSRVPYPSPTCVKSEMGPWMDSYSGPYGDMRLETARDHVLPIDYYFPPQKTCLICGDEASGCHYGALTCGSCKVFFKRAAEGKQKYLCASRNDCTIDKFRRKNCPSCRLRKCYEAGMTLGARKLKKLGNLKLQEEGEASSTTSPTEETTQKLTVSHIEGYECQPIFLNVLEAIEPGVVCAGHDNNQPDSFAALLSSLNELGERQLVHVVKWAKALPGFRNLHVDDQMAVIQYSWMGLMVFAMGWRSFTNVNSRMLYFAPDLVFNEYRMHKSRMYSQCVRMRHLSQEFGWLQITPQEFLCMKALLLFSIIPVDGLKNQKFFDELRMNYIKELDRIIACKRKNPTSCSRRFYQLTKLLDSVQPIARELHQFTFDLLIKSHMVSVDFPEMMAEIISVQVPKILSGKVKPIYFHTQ

The target is the same in experiment [9]. Briefly: qHTS assay to identify small molecule agonists of the androgen receptor (AR) signaling pathway using the MDA cell line (AID 743040; note: nearly all actives have a fitted effect of over 20% in size). In short, it runs like this:
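Cell-based luciferase reporter: MDA-kb2, MMTV promoter (AR + GR response elements). 16 h compound exposure at 37C; ONE-Glo, 30 min RT, luminescence.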

Values without a mark were called inactive. Results filed as inconclusive are left out. Calls of active or inactive are those of the source. Unless noted, calls come from the whole dose curve; as a rule, active = well fitted curve in the direction sought with a large enough effect in the repeat runs; inconclusive = weak or mixed curves; inactive = no such curve, though single readings can be large; an effect the other way counts as inactive or inconclusive.

As for `CCCCc1ccc2c(n1)[C@@H](c1ccc(OC)cc1C[C@H](C)C(=O)O)[C@H](C(=O)O)[C@H]2c1ccc2c(c1)OCO2`, the outcome in experiment [1] and in experiment [5] was inactive. Also, the Potency entry in experiment [2], in experiment [3], in experiment [4], in [6] and in experiment [7] was “inactive” in each case.
Consider `O=C1CCCCCCCCCCCCCCO1`, for which the result in [1] and in [5] was inactive. Besides, the Potency entry in experiment [2], in [3], in experiment [4], in experiment [6] and in experiment [7] was “inactive” in each case.
On to `CCOc1ccccc1OCC`, for which the call in [1] and in [5] was inactive. Further, the Potency entry in experiment [2], in [3], in experiment [4], in experiment [6] and in experiment [7] was “inactive” in each case.
Take `CO[C@@]1(NC(=O)C(C(=O)O)c2ccc(O)cc2)C(=O)N2C(C(=O)O)=C(CSc3nnnn3C)CO[C@@H]21` (some centres undefined): the compound was called inactive in experiment [1] and in experiment [5]. The Potency entry in experiment [2], in experiment [3], in [4], in experiment [6] and in experiment [7] was “inactive” each time.
Turning to `CC1=C(C/C=C(\C)CCC[C@H](C)CCC[C@H](C)CCCC(C)C)C(=O)c2ccccc2C1=O`, the call in [1] and in [5] was inactive. The Potency result in experiment [2], in experiment [3], in experiment [4], in experiment [6] and in experiment [7] was “inactive” in each case.
As to `C[N+]1(C)CCCC(OC(=O)C(O)(c2ccccc2)c2ccccc2)C1` (centres undefined), the compound was called inactive in experiment [1] and in experiment [5]. Besides, the Potency entry in experiment [2], in [3], in experiment [4], in experiment [6] and in [7] was “inactive” in each case.
As to `Clc1cc(Cl)cc(Cl)c1`, the outcome in experiment [1] and in [5] was inactive. Further, the Potency entry in experiment [2], in [3], in experiment [4], in experiment [6] and in experiment [7] was “inactive” in each case.
For `CC(C)c1ccc2ncccc2c1`, the compound was called inactive in experiment [1] and in experiment [5]. For the same compound, the Potency entry in [2], in [3], in experiment [4], in [6] and in experiment [7] was “inactive” throughout.
`CC(CC=O)CC(C)(C)C` (centres undefined): the call in experiment [1] and in experiment [5] was inactive. Also, the Potency entry in [2], in experiment [3], in experiment [4], in experiment [6] and in [7] was “inactive” throughout.
Consider `Cc1c(N)c(=O)n(-c2ccccc2)n1C`, for which the result in experiment [1] and in [5] was inactive. Besides, the Potency result in [2], in experiment [3], in experiment [4], in experiment [6] and in experiment [7] was “inactive” in each case.
As for `O=S(=O)(O)c1cccc2ccccc12`, the call in [1] and in experiment [5] was inactive. The Potency result in experiment [2], in experiment [3], in experiment [4], in experiment [6] and in [7] was “inactive” in each case.
Take `CCCCCCCCCCCCSC`: the compound was called inactive in experiment [1] and in experiment [5]. Besides, the Potency result in experiment [2], in [4], in experiment [6] and in experiment [7] was “inactive” each time. Also, the Potency in experiment [3] is 61.1 µM (active).
For `CC12CCC(C(=O)C1=O)C2(C)C` (centres undefined), the compound was called inactive in experiment [1] and in experiment [5]. The Potency entry in [2], in [3], in experiment [4], in experiment [6] and in [7] was “inactive” in each case.
In the case of `O=C(O)Cc1csc(-c2ccc(Cl)cc2)n1`, in experiment [1], the compound was called inactive. Further, the Potency result in experiment [2], in experiment [3], in [4], in [8], in experiment [9] and in experiment [6] was “inactive” in each case. Moreover, the Potency entry in experiment [7] is “inactive”.
For the compound `CCOc1ccc2nc(S(N)(=O)=O)sc2c1`, the call in experiment [1] and in experiment [5] was inactive. Also, the Potency entry in experiment [2], in experiment [3], in experiment [4], in experiment [6] and in [7] was “inactive” throughout.
Turning to `Clc1cc(Cl)c(Cl)nc1Cl`, the compound was called inactive in [1] and in experiment [5]. In addition, the Potency result in experiment [2], in [3], in experiment [4], in experiment [6] and in experiment [7] was “inactive” each time.
For the compound `CCCn1cc[n+](C)c1C`, the outcome in experiment [1] and in experiment [5] was inactive. The Potency entry in [2], in experiment [3], in [4], in [6] and in [7] was “inactive” in each case.
As for `NCCCC(N)(C(=O)O)C(F)F` (centres undefined), the outcome in experiment [1] and in experiment [5] was inactive. Moreover, the Potency result in [2], in experiment [3], in experiment [4], in [6] and in experiment [7] was “inactive” throughout.
In the case of `CCN(C=O)CC`, the compound was classed as inactive in [1] and in experiment [5]. Also, the Potency result in experiment [2], in experiment [3], in experiment [4], in [6] and in [7] was “inactive” each time.
Regarding `FB(F)F`, the outcome in [1] and in [5] was inactive. For the same compound, the Potency entry in experiment [2], in experiment [3], in [4], in experiment [6] and in experiment [7] was “inactive” each time.
For `COc1ccccc1OCC1CNC(=O)O1` (centres undefined), the result in [1] and in [5] was inactive. Also, the Potency entry in experiment [2], in experiment [3], in experiment [4] and in [7] was “inactive” in each case.
Regarding `CC(=O)C1CCCCC1=O` (centres undefined), the compound was classed as inactive in experiment [1] and in [5]. Besides, the Potency result in experiment [2], in experiment [3], in experiment [4], in [6] and in experiment [7] was “inactive” throughout.
On to `Nc1ccccn1`, for which the compound was called inactive in [1] and in experiment [5]. Further, the Potency entry in experiment [2], in experiment [3], in experiment [4] and in experiment [7] was “inactive” throughout.
Turning to `CC(C#N)(CCC(=O)O)N=NC(C)(C#N)CCC(=O)O` (centres undefined), the compound was called inactive in experiment [1] and in experiment [5]. The Potency entry in [2], in experiment [3], in experiment [4], in experiment [6] and in experiment [7] was “inactive” in each case.
Regarding `C[N+]1(CC2COC(c3ccccc3)(c3ccccc3)O2)CCCCC1` (centres undefined), the compound was classed as inactive in experiment [1] and in experiment [5]. Besides, the Potency in [2] was 26.6 µM (active); in experiment [3], 29.8 µM (active); in [4] it was 26.6 µM (active). Further, the Potency result in experiment [6] and in experiment [7] was “inactive” in each case.
With `CC(C)CCCO`, the outcome in [1] and in experiment [5] was inactive. Moreover, the Potency result in [2], in experiment [3], in experiment [4], in [6] and in experiment [7] was “inactive” each time.
Regarding `CCCCc1nc(Cl)c(CO)n1Cc1ccc(-c2ccccc2-c2nn[nH]n2)cc1`, in experiment [1], the result was inactive. For the same compound, the Potency result in experiment [2], in experiment [3], in experiment [4] and in experiment [6] was “inactive” in each case.
Take `Nc1ccn([C@@H]2O[C@H](CO)[C@@H](O)C2(F)F)c(=O)n1`: the compound was classed as inactive in experiment [1] and in experiment [5]. Further, the Potency in experiment [2] is 0.015 µM (active); in experiment [3], 0.0188 µM (active); in [4] it was 0.0188 µM (active); in [7], 0.168 µM (active). Also, the Potency entry in experiment [6] is “inactive”.
For `C=C(C)C(=O)OCC1CCCO1` (centres undefined), the call in [1] and in experiment [5] was inactive. Moreover, the Potency result in experiment [2], in [3], in [4], in experiment [6] and in experiment [7] was “inactive” in each case.
With `C1CCC2(CCCCO2)OC1`, the outcome in experiment [1] and in experiment [5] was inactive. Also, the Potency result in experiment [2], in experiment [3], in [4], in experiment [6] and in experiment [7] was “inactive” in each case.
Take `CCCCCCCCCCCCCCCCCCO`: the outcome in [1] and in experiment [5] was inactive. The Potency entry in experiment [2], in [3], in [4], in experiment [6] and in experiment [7] was “inactive” in each case.

The values are drawn from PubChem BioAssay (Tox21).
